USP10 inh – inhibitors of human USP10 deubiquitinase. Q14694. purified USP10, Ub-rhodamine fluorescence, 60 min. inhibition, % at 20 µM. actives 1.1% (n = 47,000). AID 1645856
USP8 block – inhibitors of human USP8 deubiquitinase. P40818. purified USP8, Ub-rhodamine cleavage fluorescence, 30 min. inhibition, % at 20 µM. actives 4.2% (n = 47,000). AID 1645853
UCHL1 block – blocks human UCHL1 ubiquitin-rhodamine cleavage | purified UCHL1, Ub-rhodamine cleavage fluorescence | inhibition, % at 20 µM | actives 0.2% (n = 47,000) | AID 1645859
USP7 block – human USP7 deubiquitinase inhibition; purified USP7, Ub-rhodamine cleavage fluorescence; Q93009; actives 0.3% (n = 47,000); inhibition, % at 20 µM; AID 1645854
Target sequence (Q93009 whole entry, looked up): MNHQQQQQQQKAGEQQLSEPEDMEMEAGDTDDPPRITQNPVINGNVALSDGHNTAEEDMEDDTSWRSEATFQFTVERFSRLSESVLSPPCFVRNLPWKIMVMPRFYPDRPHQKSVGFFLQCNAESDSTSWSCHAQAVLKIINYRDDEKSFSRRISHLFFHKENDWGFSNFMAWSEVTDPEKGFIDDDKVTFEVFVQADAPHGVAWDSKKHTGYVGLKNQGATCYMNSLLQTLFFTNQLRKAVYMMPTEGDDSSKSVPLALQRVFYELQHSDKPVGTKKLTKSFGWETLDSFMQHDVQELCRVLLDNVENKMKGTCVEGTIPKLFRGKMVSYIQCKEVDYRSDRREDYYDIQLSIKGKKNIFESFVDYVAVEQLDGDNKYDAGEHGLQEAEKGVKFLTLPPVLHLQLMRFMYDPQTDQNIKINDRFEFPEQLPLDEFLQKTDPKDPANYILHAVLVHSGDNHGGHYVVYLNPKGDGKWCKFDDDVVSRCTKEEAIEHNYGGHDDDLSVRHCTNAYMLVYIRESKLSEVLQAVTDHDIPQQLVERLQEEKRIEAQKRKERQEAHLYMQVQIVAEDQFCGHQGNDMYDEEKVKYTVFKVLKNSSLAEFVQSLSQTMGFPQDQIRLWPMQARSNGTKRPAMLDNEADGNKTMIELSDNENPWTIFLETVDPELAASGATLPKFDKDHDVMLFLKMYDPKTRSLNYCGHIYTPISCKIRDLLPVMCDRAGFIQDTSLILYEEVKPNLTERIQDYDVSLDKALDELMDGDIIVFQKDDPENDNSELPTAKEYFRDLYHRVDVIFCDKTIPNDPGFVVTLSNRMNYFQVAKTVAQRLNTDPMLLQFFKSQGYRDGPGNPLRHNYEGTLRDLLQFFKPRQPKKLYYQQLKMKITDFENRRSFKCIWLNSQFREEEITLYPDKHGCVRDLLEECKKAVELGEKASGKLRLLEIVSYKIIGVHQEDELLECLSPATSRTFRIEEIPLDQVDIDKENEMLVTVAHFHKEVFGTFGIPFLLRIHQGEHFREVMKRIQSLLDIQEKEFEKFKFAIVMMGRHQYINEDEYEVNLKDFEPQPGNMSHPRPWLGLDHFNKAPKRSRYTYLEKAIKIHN
Active calls of the source: *. Only some compounds are listed: those with a hit (about 5% of all), similar ones and a draw of the others. Rule as the data show it: active = inhibition above about 30%; inactive = the rest.

SMILES	USP10 inh	USP8 block	UCHL1 block	USP7 block
CC(C)NC(=O)N1CCCCCC1C1CCN(Cc2nnnn2-c2ccccc2)CC1 (centres undefined)	-4.9	-76.6	-2.4	-3.9
COc1ccccc1Nc1cc(C)nc2nc(-c3ccco3)nn12	-8.5	-22.5	-41.0	-26.1
N#Cc1cn2c(nc1-c1ccc(Cl)cc1)nc1ccccc12	52.8*	70.9*	3.2	-9.4
O=C(Nc1ccccc1N1CCOCC1)C1Cc2ccccc2CN1S(=O)(=O)c1ccccc1F (centres undefined)	-7.7	30.6*	3.7	5.3
Cc1nc(N2CCOCC2)ncc1-c1cc(=O)[nH]c(N2CCN(c3ccccc3)CC2)n1	-1.2	15.3	-1.6	0.3
COc1ccc(CC(=O)NCC(=O)N2CCC3(CC2)NCCc2[nH]cnc23)cc1	-6.4	33.7*	-1.4	0.1
CCCCCCCCCCCC1=C(O)C(=O)C=C(O)C1=O	79.9*	60.5*	7.5	49.6*
CCN(CC)c1nc(F)c2c(c1F)S(=O)(=O)CCN2Cc1ccccc1	-9.0	94.7*	8.8	-1.1
O=C(Nc1ccc(N2CCOCC2)cc1)c1ccccc1C(=O)c1ccc(F)cc1	-2.0	-13.1	-2.8	-6.5
COc1ccc(/C=C/C(=O)Nc2ccc(Cl)c(-c3nc4ncccc4o3)c2)cc1	23.8	58.0*	2.3	11.7
c1ccc(CNc2ccc(-c3ccccc3)nn2)cc1	10.0	56.8*	4.3	8.0
CCOCC1CN(C(=O)c2ccncn2)Cc2cnn(C)c21 (centres undefined)	-3.4	-56.3	-2.2	-7.2
O=C(NCC1CCCO1)c1nc(-c2ccc(-n3cccc3)cc2)no1 (centres undefined)	-2.3	-8.6	-1.2	-17.0
Cc1ccc(NC(=O)CC2Nc3ccccc3NC2=O)cc1[N+](=O)[O-] (centres undefined)	0.1	65.8*	-0.2	11.9
Cc1ccccc1C(=O)OCCN1C(=O)c2cccc3c(N4CCCCC4)ccc(c23)C1=O	-2.1	-221.3	-156.9	-174.3
Cc1cccc(S(=O)(=O)N2CCC3(C2)C(=O)N(C)c2ccccc23)c1 (centres undefined)	-3.8	-236.0	1.0	-7.2
COC(=O)c1ccc(N2CCN(Cc3ccccc3)CC2)c(NC(=O)COc2ccc(C)c(C)c2)c1	0.1	-137.2	0.0	0.9
CCOc1ccccc1NC(=O)Cn1c(=O)n(CCC(=O)NCc2ccc3c(c2)OCO3)c(=O)c2sccc21	68.8*	53.6*	7.3	29.2
COc1cccc(C(=O)Nc2ccc(SC(C)C(=O)Nc3ccc(C(N)=O)cc3)cc2)c1 (centres undefined)	36.0*	15.3	0.6	7.4
COc1ccc(NC(=O)Cc2csc(NC(=O)c3ccco3)n2)cc1Cl	-4.4	23.5	-4.8	-5.8
Cc1cccc(OCC(=O)Nc2cc(F)c3nc(N4CCOCC4)ccc3c2)c1	-9.6	60.5*	-5.2	-10.5
CCN1C(=O)Cc2cc(NS(=O)(=O)c3cc(C)ccc3C)ccc21	0.0	40.2*	3.2	10.4
COCc1cc(=O)[nH]c2c1c(-c1cccs1)nn2C	-1.8	-1.3	-1.7	0.0
Cc1cc(C)nc(SCC(=O)Nc2nnc(C(F)(F)F)s2)n1	0.7	5.3	3.3	5.4
COc1ccc(CC(=O)Nc2nc3c(s2)CCC3)cc1	-0.7	23.2	3.1	-1.2
SMILES	USP10 inh	USP8 block	UCHL1 block	USP7 block
O=C(Cn1c(=O)n(CCC(=O)N2CCc3ccccc3C2)c(=O)c2ccccc21)NCCC1=CCCCC1	11.2	6.8	4.3	11.5
Cc1ccc(NC(=O)Cn2cnc(-c3noc(-c4cccnc4)n3)c2)cc1	-8.0	-3.6	-1.8	2.8
O=C(NC1CCN(Cc2ccccc2)CC1)c1ccc(-c2cncnc2)nc1	-3.2	0.8	-2.0	0.8
Cc1ccc(S(=O)(=O)Nc2ccc(S(=O)(=O)Nc3ccc(F)cc3)cc2)cc1	8.2	10.8	6.7	3.2
CSc1nc2ncn(CC(=O)Nc3cc(C)cc(C)c3)c(=O)c2s1	-3.7	-15.7	-4.6	1.5
Cn1c(=O)c(-c2ccc(C(=O)NCc3ccc4c(c3)OCO4)cc2)nc2cccnc21	19.2	40.0*	1.1	9.2
O=C(Nc1sc2c(c1-c1nc3ccccc3[nH]1)CCCC2)c1ccccc1[N+](=O)[O-]	8.3	31.9*	2.2	7.3
Cc1cccc(NC(=O)COC(=O)c2sc3cc(F)ccc3c2Cl)c1	6.1	2.5	1.6	5.5
O=C1[C@H]2Cc3c([nH]c4ccccc34)C(CCc3ccccc3)N2C(=O)CN1CCCn1ccnc1 (some centres undefined)	-7.8	-22.6	-4.3	-5.0
O=C(NCc1cccs1)C(NS(=O)(=O)c1cccc2nsnc12)c1ccccc1 (centres undefined)	1.7	-80.7	-1.7	-2.4
O=C(Nc1ccc2c(c1)OCO2)C1[C@@H]2C(=O)N(c3ccccc3)C(=O)[C@@H]2[C@H]2c3ccccc3C=CN12 (some centres undefined)	-4.9	49.2*	-154.1	-139.1
Cc1sc2ncnc(SCC(=O)c3cc(C)n(Cc4ccco4)c3C)c2c1C	2.4	62.9*	-0.7	-2.4
Clc1ccc(C2=Nc3cc(Cl)ccc3OC2)cc1	-5.3	56.4*	-3.3	-6.0
CC(C)OCCCn1c(=O)c2ccccc2n2c(CCC(=O)NCc3ccccn3)nnc12	1.2	-0.4	0.5	0.3
Clc1ccc2c(Oc3ccc(Br)cc3)ncnc2c1	5.4	10.4	-0.7	8.4
O=C1/C(=C/c2ccccc2)CC/C1=C\c1ccccc1	8.8	44.3*	6.5	17.0
O=C(NCc1ccc(-c2nc3ncccc3o2)cc1)c1ccccc1	9.0	32.2*	3.9	8.2
CN(C)C=NS(=O)(=O)c1cc(C(F)(F)F)cc(C(F)(F)F)c1	1.3	-1.0	2.0	-0.1
CC(C)(C)CC(=O)N1CCC(c2nccnc2-c2ncc[nH]2)CC1	-0.9	0.2	1.1	4.5
O=C(Nc1ccccc1C(=O)N1CCCC1)c1ccc(CN2CCc3ccccc3C2)cc1	-2.5	40.4*	0.0	1.0
CC(C)(C)c1cc(C(=O)N2CCOCC2c2ccn[nH]2)n[nH]1 (centres undefined)	-2.0	0.5	-7.0	0.1
C=Cc1ccc(Cn2c(C)c(CNCc3ccc4c(c3)OCO4)c(C(=O)O)c2C)cc1	-1.0	12.4	0.0	2.4
O=C(Nc1cccc(-c2nc(-c3ccc(=O)[nH]c3)no2)c1)c1ccco1	-8.9	63.2*	0.6	-4.4
CC1CCCN(c2nc(-c3ccccc3F)no2)C1 (centres undefined)	5.8	6.9	2.4	-12.7
CCN(CC)CCn1c(NC(=O)c2ccc(S(=O)(=O)N3CCOCC3)cc2)nc2ccccc21	-3.2	69.9*	2.1	-0.5
Cc1ccc(S(=O)(=O)N2CCN(C(=O)CN3c4ccccc4CC3C)CC2)c(C)c1 (centres undefined)	-12.3	37.4*	-6.0	-1.2
CC1CSc2ccc(S(=O)(=O)N3CCC(N4CCCCC4)CC3)cc2NC1=O (centres undefined)	-3.6	7.3	-0.1	-10.6
O=c1c(NCc2ccccc2Cl)nccn1Cc1ccc(F)cc1	9.1	21.3	8.3	-7.9
O=c1ccn(-c2ccccc2)nc1-c1nc(-c2ccc(Br)cc2)no1	0.0	62.1*	4.2	4.7
